Test results published in paper PMC4336329 (PLoS ONE, 2015).
Out of some 310,000 compounds screened, about 14,000 (4.5%) showed an effect of 50% or more. Effects have a minus sign here. The entries come from a sample that favours strong results as a whole.

Target: human ether-à-go-go-related gene (hERG) potassium channel (human, UniProt Q12809)
Test: primary screen, population patch clamp on CHO cells stably expressing hERG; higher = less effect of the substance
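Further: peak tail current of the secondary pulse compared with the same well before compound.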

human ether-à-go-go-related gene (hERG) potassium channel, sequence (Q12809 whole entry, looked up): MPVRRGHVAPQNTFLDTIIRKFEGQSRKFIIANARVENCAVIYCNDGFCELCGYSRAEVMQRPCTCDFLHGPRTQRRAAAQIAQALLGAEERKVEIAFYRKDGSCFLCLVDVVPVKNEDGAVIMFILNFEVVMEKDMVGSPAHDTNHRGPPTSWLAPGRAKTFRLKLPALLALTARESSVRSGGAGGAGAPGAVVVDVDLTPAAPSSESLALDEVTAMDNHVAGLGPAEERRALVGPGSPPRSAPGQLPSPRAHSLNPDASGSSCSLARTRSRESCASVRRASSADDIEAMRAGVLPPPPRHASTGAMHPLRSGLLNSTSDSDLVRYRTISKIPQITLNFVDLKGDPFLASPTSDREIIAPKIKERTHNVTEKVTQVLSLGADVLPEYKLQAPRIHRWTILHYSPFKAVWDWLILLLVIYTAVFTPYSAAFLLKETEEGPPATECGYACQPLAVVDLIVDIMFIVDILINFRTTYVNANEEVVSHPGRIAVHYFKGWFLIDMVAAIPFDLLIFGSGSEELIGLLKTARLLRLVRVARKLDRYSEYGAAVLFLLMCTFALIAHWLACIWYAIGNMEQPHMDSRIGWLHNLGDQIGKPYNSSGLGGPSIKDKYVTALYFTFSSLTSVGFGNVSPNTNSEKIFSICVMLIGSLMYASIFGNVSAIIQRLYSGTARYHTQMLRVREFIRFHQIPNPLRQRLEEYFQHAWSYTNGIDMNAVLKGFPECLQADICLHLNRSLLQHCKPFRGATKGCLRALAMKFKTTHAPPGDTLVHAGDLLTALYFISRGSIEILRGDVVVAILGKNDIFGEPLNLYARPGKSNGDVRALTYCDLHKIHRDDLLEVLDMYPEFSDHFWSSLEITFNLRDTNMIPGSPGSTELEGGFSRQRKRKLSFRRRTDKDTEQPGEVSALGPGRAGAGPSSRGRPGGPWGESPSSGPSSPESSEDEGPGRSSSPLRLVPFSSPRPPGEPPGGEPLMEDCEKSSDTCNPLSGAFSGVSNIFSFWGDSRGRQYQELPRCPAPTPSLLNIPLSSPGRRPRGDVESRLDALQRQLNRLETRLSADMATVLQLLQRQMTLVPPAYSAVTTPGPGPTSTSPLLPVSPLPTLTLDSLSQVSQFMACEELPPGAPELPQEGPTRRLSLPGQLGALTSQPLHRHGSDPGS

Structure (SMILES) | hERG current change (%, negative = inhibition) at 10uM [%]
CCOc1ccc(CCNC(=O)COC(=O)c2cccnc2OCC)cc1OCC | -1.87
COCCCNCC(O)COc1cccc2[nH]c(C)cc12 (centres unmarked) | 10
O=C(NCCc1ccccc1)/C(=C\c1ccccc1)NC(=O)c1ccco1 | -21.4
COc1cc(C2N(c3ccccc3)CCN2c2ccccc2)ccc1OC(C)=O | -1.36
O=C(CSc1cn(CC(=O)N2CCOCC2)c2ccccc12)N1CCOCC1 | 12.8
CCN(CC)C(=O)COc1ccc(/C(C)=N/NC(=O)c2ccccc2Br)cc1 | 8.89
Cl.Oc1cccc(C(O)CNCc2ccc(-c3ccccc3)cc2)c1 (centres unmarked) | -66
CCN(C(=O)COc1ccccc1C(=O)NCc1ccccc1)C1CCS(=O)(=O)C1 (centres unmarked) | -22.1
CCOC(=O)C1(CCc2ccccc2)CCN(Cc2cccc3c2OCO3)CC1 | -75
O=C(Nc1cc(F)ccc1F)N1CCN(c2ccnc3cc(Cl)ccc23)CC1 | -66.4
CCCN(Cc1nnc(-c2ccccc2Cl)o1)C(=O)c1cc2ccccc2o1 | -17
Cn1nc(C(F)(F)F)c(-c2cccc(C(F)(F)F)c2)c1NC(=O)c1ccco1 | -66.6
CCC(C(=O)Nc1ccncc1)c1ccccc1 (centres unmarked) | 0.0329
COc1cc(OC)c(NS(=O)(=O)c2cc(C(=O)OC(C)C(=O)NC3CC3)c(Cl)cc2Cl)cc1Cl (centres unmarked) | -37
COc1cccc(CC2(CO)CCN(Cc3cccn3-c3cccnc3)CC2)c1 | -47.7
Cc1cc(N/N=C/c2ccccc2O)nc(N2CCOCC2)n1 | 6.96
O=c1cc(Nc2ccc3c(c2)OCCO3)[nH]c(=O)n1-c1ccc(Cl)cc1 | -0.327
CC(=O)Nc1ccc(S(=O)(=O)NCCc2c[nH]c3ccc(C)cc23)cc1 | 26.2
CC(Cc1ccccc1Sc1ccc(O)cc1)N(C)C.CCO.Cl (centres unmarked) | -69.5
COc1ccc(NC(=S)N(CCCN2CCOCC2)Cc2ccco2)cc1 | -7.89
Cc1ccc2c(c1)sc(C)[n+]2CCCS(=O)(=O)[O-] | 29.7
CCOC(=O)c1cnc(-n2nc(C)cc2C)nc1NCCc1ccccc1 | -51.6

Structure (SMILES) | hERG current change (%, negative = inhibition) at 10uM [%]
CCN1CCCC1CNC(=O)C(=O)Nc1ccc(OC)cc1 (centres unmarked) | -5.95
COc1ccccc1NC(=O)CN1CC(=O)Nc2ccccc21 | 20.5
O=C(NCCc1ccccc1)C(=O)NCC1CCCN1S(=O)(=O)c1cccs1 (centres unmarked) | -22.7
Cc1cccc2c(N)c3c(nc12)N(C)CC3.O=C(O)C(=O)O | -23.1
O=c1cc(O)c(-c2cccc(C(F)(F)F)c2)c(Cl)[nH]1 | 22.5
Cc1cc(C)c(S(=O)(=O)Nc2cccc(C(=O)O)c2)cc1S(=O)(=O)Nc1cccc(C(=O)O)c1 | 18.2
CCOc1ccc(C2CC(c3cccc(OC)c3OC)n3nnnc3N2)cc1Cl (centres unmarked) | -19.2
Cc1nc(N2CCN(S(=O)(=O)c3ccc(F)cc3)CC2)c2c(C)c(C)sc2n1 | -6.58
CSc1nc(C)cc(C)c1C(N)=O | 8.49
Cc1ccc(S(=O)(=O)N(C)c2ccc(C(=O)O)cc2)cc1 | -17.1
O=S(Cc1cc(Oc2ccccc2)nc(-c2ccccc2)n1)c1ccccc1 (centres unmarked) | -7.69
CCOC(=O)c1cccc(Nc2ncnc3ccc(C)cc23)c1 | -59.3
C#CCSc1cc(C(F)(F)F)nc(-c2ccccn2)n1 | -62.9
O=C(NC1CCCCC1)Oc1ccccc1 | 17.2
O=C(NNS(=O)(=O)c1ccc([N+](=O)[O-])cc1)C(=O)Nc1cccc(C(=O)O)c1 | 11.9
O=C(NC1CC1)C1=C[C@@H](c2ccc(Br)cc2)C[C@@H](OCc2ccc(CO)cc2)O1 | -56.4
CS(=O)(=O)c1ccc(-c2cccc(NC(=O)COc3ccc(Cl)cc3)c2)nn1 | 6.7
C[C@H]1CN(Cc2ccccc2)C(=O)[C@@H]1CC(=O)NCc1ccccc1 | 1.31
CS(=O)(=O)N1N=C(c2ccc3nccnc3c2)CC1c1ccccc1 (centres unmarked) | -7.62
CCc1ccc(C(=O)N2CCN(c3ccc(NC(=O)c4cccnc4)cc3)CC2)cc1 | -71.3
OCCC1CN(Cc2cc3c(cc2Cl)OCO3)CCN1C1CCCC1 (centres unmarked) | -50.8
O=C(NCc1ccco1)c1sc2ccccc2c1Cl | -9.84

Structure (SMILES) | hERG current change (%, negative = inhibition) at 10uM [%]
O=C(Nc1cccc(S(=O)(=O)N2CCCC2)c1)c1ccncc1 | -46.5
OCCC1CN(Cc2cnc(-c3ccccc3)s2)CCN1C1CCCCC1 (centres unmarked) | -51.4
COc1ccccc1NC(=O)c1nnn(Cc2ccccc2)c1NC(C)=O | 2.36
O=C(CSc1nnnn1C1CCCC1)Nc1cccc(NC(=O)c2ccco2)c1 | -55.9
Cc1ccc(C(=O)N2CCN(c3ccccn3)CC2)cc1 | -14.3
NC(=O)COC(=O)CC(NC(N)=O)c1ccc(Cl)cc1 (centres unmarked) | 17.6
CCOC(=O)C1CCN(S(=O)(=O)c2c(C)noc2C)CC1 | -37.9
CN1CCN(c2ccccc2NC(=O)c2ccc(-c3ccccc3)cc2)CC1 | -31.6
CCn1ncc(Br)c1C(=O)Nc1ccc(Cl)cn1 | -7.49
Cn1c(-c2ccccc2)cnc1NCc1ccc(-c2ccccc2)cc1.O=C(O)C(=O)O | -10.4
Cc1ccc(CN2CCN(Cc3nc4ccccc4nc3C)CC2CCO)cc1 (centres unmarked) | -69.7
COC(=O)C1=C(C(=O)c2ccccc2)C(c2cccs2)n2nnnc2N1 (centres unmarked) | 19.8
COc1ccc(OC)c(-c2nc(CN3CCCCC3c3cccnc3)c(C)o2)c1 (centres unmarked) | -1.11
Cc1cc(C)cc(OCCNC(=O)CCc2ccccc2)c1 | 4.83
CCC1CCCCN1CC(=O)Nc1cc(C)nn1-c1nc(C)cc(C)n1 (centres unmarked) | -58.8
CCC1CCCCN1C(=O)c1cccc(S(=O)(=O)Nc2cc(C(F)(F)F)ccc2Cl)c1 (centres unmarked) | 2.59
CC1CN(Cc2ccc(C#N)cc2Cl)CC(C)O1.Cl (centres unmarked) | 0.479
CCC1(C)N=C(c2ccc3c(c2)OCO3)CC(c2ccccc2O)N1 (centres unmarked) | 2.42
Cc1c(C)n(C)c2ccc(C(=O)NCCCN3CCN(c4ccc(F)cc4)CC3)cc12 | -66.6
COc1ccc(NC(=S)NCc2ccco2)cc1 | 9.23
CCOC(=O)CC(NS(=O)(=O)Cc1ccccc1)c1ccc(C)cc1 (centres unmarked) | -5.46
CC1CCCC/C1=N/Nc1ccc([N+](=O)[O-])cc1[N+](=O)[O-] (centres unmarked) | -1.11

Structure (SMILES) | hERG current change (%, negative = inhibition) at 10uM [%]
O=S1(=O)CCN(Cc2ccc(Cl)c(Cl)c2)CC1 | 6.46
CCc1cccc(C)c1NC(=O)C1CCCN1C(=O)NCc1ccccc1 (centres unmarked) | 18.4
CCn1c(SCC(=O)Nc2ccc3c(c2)OCO3)nc2c1c(=O)n(C)c(=O)n2C | -0.539
C/C(=N\NC(N)=O)c1ccc(-n2ccnc2)cc1 | 10.9
Cc1ccc(S(=O)(=O)N2CCCCC2C(=O)N2CCN(C)CC2)cc1 (centres unmarked) | 18.1
O=C(c1ccc(Br)o1)N1CCN(c2ccc3nnc(-c4ccc(F)cc4)n3n2)CC1 | -46.4
Cc1[nH]c2ccccc2c1C(=O)CN1CCN(C/C=C/c2ccccc2)CC1 | -73.4
COc1ccc2[nH]c3c(c2c1)CCN1C(=O)N([C@@H](C)C(=O)NCC2CCCO2)C(=O)[C@]31C (some centres unmarked) | -6.78
Cc1ccc(S(=O)(=O)NCCNC(C)c2ccc(Br)cc2)cc1 (centres unmarked) | -42.5
O=C(COc1ccccc1)N1CCN(c2nnc(-c3ccccc3)c3ccccc23)CC1 | -65.3
CCCOc1ccc2oc(=O)c3c(c2c1)CCCN3C(=O)CN1CCCC(C(=O)OCC)C1 (centres unmarked) | -65.5
Cc1nc(NCCc2ccc(O)cc2)c2nnn(Cc3ccccc3)c2n1 | 0.0141
Cc1cccc(OCC(=O)N2CCN(C(=O)c3cccs3)CC2)c1 | -7.23
CC(C)(C)C(=O)N1CCN(c2ccc(Cl)cc2[N+](=O)[O-])CC1 | -39.3
NC(=O)C1CCN(C(=O)CCSCc2ccc(Cl)c(Cl)c2)CC1 | -13.3
CCCC(=O)Nc1ccccc1N1CCN(C(=O)C(C)C)CC1 | 11.4
Cc1c(CN2CCCC(C(=O)c3cccc(Cl)c3)C2)c(=O)n(-c2ccccc2)n1C (centres unmarked) | -24
NC(=O)C[n+]1cccc(C(N)=O)c1.[Cl-] | 12.8
O=C(OCCN1CCCCC1)c1ccc(O)cc1 | -35.4
CC(=O)Nc1ccc(OCc2cnc(Cl)s2)cc1 | 11.3
